This is a sample that favours compounds with a hit; in the whole collection about 3.7% have one here.
TIM10 inh: growth inhibitors of isogenic TIM10 control yeast, primary screen, counter-screen for tim10-1 yeast inhibitor project, luminescence, uHTS; S. cerevisiae TIM10 strain growth, BacTiter-Glo luminescence, 24 h; inhibition, % at 10 µM; hit rate 1.4% among 330,000; AID 463195, 2010;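 active = inhibition of 40% or more at the single tested concentration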;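 also: wild-type TIM10 isogenic control strain grown at permissive 25 °C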
tim23-1 inh: growth inhibitors of tim23-1 mutant yeast, primary screen, luminescence, uHTS. hit rate 1.3% among 330,000. inhibition, % at 20 µM. S. cerevisiae tim23-1 growth, BacTiter-Glo luminescence, 24 h;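 active = growth inhibition of the mutant yeast at or above 50%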;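 also: temperature-sensitive mutant grown at 25 °C; plate controls were DMSO-treated mutant yeast for no effect and medium wells lacking yeast for full effect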
NALP3 yeast inh: NALP3 inflammasome inhibitors in reconstituted yeast, primary screen, luminescence, uHTS | Yeast reconstituted NLRP3/ASC/caspase-1, beta-gal luminescence, 24 h | inhibition, % at 10 µM | hit rate 0.39% among 330,000 | AID 2825, 2010;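 active = inhibition of 50% or more; inactive = inhibition below 50%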;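 also: plate controls were induced DMSO wells for no effect and uninduced yeast grown without galactose for full effect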
PfHsp90 yeast 2: growth inhibition of PfHsp90-expressing yeast, primary screen, antimalarial PfHsp90 inhibitor project, S. cerevisiae, BacTiter-Glo luminescence, single point, set 2. BacTiter-Glo ATP, 48 h; yeast lacking PDR1 and PDR3 efflux regulators. hit rate 0.32% among 310,000. AID 504621, 2011. inhibition, % at 9.4 µM;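 active = every replicate shows inhibition above about 80%, whatever the replicate mean, limit read from the data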;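 also: 0% = DMSO neutral controls and 100% = 20 µM radicicol positive controls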
tim10-1 inh: growth inhibitors of tim10-1 mutant yeast, primary screen, luminescence, uHTS. inhibition, % at 20 µM. S. cerevisiae tim10-1 ts strain growth, BacTiter-Glo, 24 h. hit rate 2.2% among 330,000;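 active = inhibition of at least 40%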;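 also: mutant grown at 25 °C; 0% = DMSO wells with yeast and 100% = wells holding no yeast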
tim10-1 conf: growth inhibitors of tim10-1 mutant yeast, confirmation, single concentration, luminescence, S. cerevisiae. shares compounds with tim10-1 inh. S. cerevisiae tim10-1 ts strain growth, BacTiter-Glo, 24 h. inhibition, % at 20 µM. hit rate 56% among 7,400. AID 463213, 2010;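 active = inhibition of yeast growth at or above a set limit in either of two repeat tests at 20 µM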;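 also: tim10-1 mutant grown at permissive 25 °C to find synthetic lethal compounds; 0% = DMSO yeast wells and 100% = medium wells without yeast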
* hit, by the source's call; nt = no result shown.

SMILES	TIM10 inh	tim23-1 inh	NALP3 yeast inh	PfHsp90 yeast 2	tim10-1 inh	tim10-1 conf
CCN1CCc2c(sc(NC(=O)c3ccc(S(=O)(=O)N(C)CC4CCCO4)cc3)c2C(N)=O)C1 (stereo not given)	19	18	10	11	2	nt
COc1ccc(-c2cnc(SCC(=O)Nc3cc(C)on3)n2Cc2ccco2)cc1	8	18	8	-5	44*	21
COc1cccc(N=c2oc3cc(O)ccc3cc2C(=O)NCC2CCCO2)c1 (stereo not given)	6	7	24	-8	14	nt
CC(C)N1C(=O)C(Cc2nc3ccccc3c(=O)n2-c2ccccc2)c2ccccc21 (stereo not given)	39	45	4	-7	15	nt
CC(C)C(c1nnnn1Cc1ccco1)N1CCN(c2cccc(Cl)c2)CC1 (stereo not given)	22	40	21	5	41*	15
Oc1c(Cl)cc(Cl)c2c1NCCC2	-1	-4	13	-21	50*	18
Cc1cc(OCc2nc(N)nc(N)c2-c2ccc(Cl)c(Cl)c2)ccc1[N+](=O)[O-]	nt	nt	nt	-11	nt	nt
N/C(=N\OC(=O)CSc1ccccc1)c1cccc([N+](=O)[O-])c1	24	31	5	-3	42*	40*
Cc1cc(=O)n(C(C)Cc2ccccc2)n1C(C)Cc1ccccc1 (stereo not given)	nt	nt	nt	32	nt	nt
Cc1ccccc1-n1cc(CNC(=O)CCc2nnc(CCc3ccccc3)o2)cn1	9	12	6	-27	3	nt
COC(=O)[C@@]12OC[C@]34[C@H]([C@@H](O)[C@@H]1O)[C@@]1(C)C(=O)C(O[C@@H]5OC(CO)[C@@H](O)[C@@H](O)[C@@H]5O)=C[C@@H](C)[C@@H]1C[C@H]3OC(=O)[C@H](OC(=O)/C=C(\C)C(C)(C)OC(C)=O)[C@@H]24 (stereo not given in full)	2	-12	-16	nt	-3	nt
CCOC(=O)Nc1ccc(C(=O)NCC2CCCO2)cc1 (stereo not given)	9	27	-10	13	43*	9
CCN(C(=O)c1ccco1)c1nc(CC(=O)Nc2ccc(Cl)cc2)cs1	20	24	36	-15	-1	nt
COc1ccccc1C(=O)Nc1ccccc1C(=O)N1C(C)CCCC1C (stereo not given)	8	28	-10	13	44*	32*
CCOc1ccc(N(Cc2cc3ccc(C)cc3[nH]c2=O)S(=O)(=O)c2ccccc2)cc1	3	45	5	7	42*	15
COc1ccccc1OCc1nc(C#N)c(N2CCCC2)o1	-3	16	25	nt	6	nt

Bioassay records as filed in PubChem.
